# High-throughput results deposited in PubChem by National Center for Advancing Translational Sciences (NCATS).
# 3T3 cytotox: Cytotoxic Profiling in NIH 3T3 Cell Line of Diverse Libraries Using Quantitative High-Throughput Screening. NIH 3T3 viability, CellTiter-Glo ATP luminescence, 48-72 h. Potency, µM (doses to about 96.7 µM), without a hit: at the top dose activity change, negative = cytotoxicity, actives largely listed as inhibitors. 94,000 tested, 4.3% active; also: % is scaled to controls: 0 for no effect and ±100 for the full control effect; nearly all actives have a fitted effect of over 55% in size
#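 NIH 3T3 cells at 400 cells/well received 23 nL of compound by pintool and were incubated 48 or 72 h at 37 °C. Viability was read as ATP-coupled CellTiter-Glo luminescence.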
# SNCA expr inh: Primary qHTS assay for inhibitors of alpha-synuclein gene (SNCA) expression. HEK-293 SNCA-luciferase knock-in, luminescence, 24 h. 140,000 tested, 0.17% active. Potency, µM (highest dose often 57.2 µM), for inactives: top-dose activity change, negative = inhibition, actives largely listed as inhibitors;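 also: plate controls were DMSO cells for no effect and cell-free wells for full effect; nearly all actives have a fitted effect of over 45% in size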
# FLuc inh-1: Firefly luciferase inhibition profiling of diverse chemical library using quantitative high-throughput screening. Luciferin 4-monooxygenase (Photinus pyralis), P08659. 76,000 tested, 2.5% active. purified P. pyralis luciferase, luminescence, biochemical. Potency, µM (series often up to 115 µM), usual class: inhibitors; also: % is scaled to controls: 0 for no effect and ±100 for the full control effect; nearly all actives have a fitted effect of over 65% in size
#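 Purified P. pyralis luciferase (10nM final) in 50mM Tris acetate pH 7.5, 10mM Mg acetate, 0.01% Tween-20, 0.05% BSA with 10uM D-luciferin and 10uM ATP. Compounds titrated qHTS. Luminescence imaged on CCD.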
# HEK cytotox: Cytotoxic Profiling in HEK 293 Cell Line of Diverse Libraries Using Quantitative High-Throughput Screening | HEK 293 viability, ATP luminescence (CellTiter-Glo), 48-72 h | Potency, µM (highest dose often 115 µM), for inactives: top-dose activity change, negative = cytotoxicity, usual class: inhibitors | 94,000 tested, 6.6% active | AID 1345083, 2018; also: % is scaled to controls: 0 for no effect and ±100 for the full control effect; nearly all actives have a fitted effect of over 60% in size
#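 Pintool-delivered compounds were incubated with HEK 293 cells (250 cells/well) at 37 degree Celsius for 48 or 72 hr. ATP-dependent luminescence (CellTiter-Glo) then reported remaining viable cells.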
# NPR1 antag: Natriuretic polypeptide receptor (hNpr1) antagonism - Primary qHTS. Atrial natriuretic peptide receptor 1 (Homo sapiens), P16066. HEK293 hNpr1 GloSensor cGMP, ANP-stimulated luminescence. Potency, µM (series often up to 46.3 µM), inactives show at the top dose activity change, negative = inhibition, most hits filed as inhibitors. 76,000 tested, 1.6% active; calls by dose curve; also: % is scaled to controls: 0 for no effect and ±100 for the full control effect; nearly all actives have a fitted effect of over 60% in size
# Target sequence (P16066 whole entry, looked up): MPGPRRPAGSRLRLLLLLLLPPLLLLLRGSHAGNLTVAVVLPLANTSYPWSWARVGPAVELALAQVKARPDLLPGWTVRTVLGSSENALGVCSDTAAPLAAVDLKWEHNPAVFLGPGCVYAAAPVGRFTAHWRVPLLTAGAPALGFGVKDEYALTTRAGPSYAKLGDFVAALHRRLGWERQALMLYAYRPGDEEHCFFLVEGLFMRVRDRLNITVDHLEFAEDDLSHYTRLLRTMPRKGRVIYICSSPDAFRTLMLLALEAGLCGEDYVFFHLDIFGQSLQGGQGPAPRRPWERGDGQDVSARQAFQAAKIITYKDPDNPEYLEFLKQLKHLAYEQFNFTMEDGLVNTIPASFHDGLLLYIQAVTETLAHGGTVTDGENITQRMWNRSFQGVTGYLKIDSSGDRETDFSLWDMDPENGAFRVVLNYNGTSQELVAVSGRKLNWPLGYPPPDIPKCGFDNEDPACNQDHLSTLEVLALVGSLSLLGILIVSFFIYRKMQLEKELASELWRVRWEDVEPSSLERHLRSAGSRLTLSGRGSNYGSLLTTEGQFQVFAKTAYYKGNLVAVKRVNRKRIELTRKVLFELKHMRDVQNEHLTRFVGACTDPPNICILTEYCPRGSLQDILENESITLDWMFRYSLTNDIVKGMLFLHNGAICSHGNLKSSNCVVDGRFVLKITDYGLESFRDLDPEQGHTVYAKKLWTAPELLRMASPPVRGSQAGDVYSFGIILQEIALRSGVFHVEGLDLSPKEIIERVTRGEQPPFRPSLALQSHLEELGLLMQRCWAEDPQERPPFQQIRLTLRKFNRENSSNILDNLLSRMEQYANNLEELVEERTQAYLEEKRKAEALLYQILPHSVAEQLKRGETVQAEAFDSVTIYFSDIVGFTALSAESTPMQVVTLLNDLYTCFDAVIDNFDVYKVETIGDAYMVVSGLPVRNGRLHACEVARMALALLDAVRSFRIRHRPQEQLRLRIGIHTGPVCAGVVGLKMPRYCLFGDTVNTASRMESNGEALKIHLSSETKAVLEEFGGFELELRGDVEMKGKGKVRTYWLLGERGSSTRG
#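 Compound pre-incubated 30 min at room temperature on GloSensor-loaded HEK293 cells stably carrying hNpr1 and the pGS-40F cGMP biosensor. Stimulation uses hNppA at 0.1 nM final; luminescence is taken at baseline and 20 min post-agonist.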
# SNCA viab count: GF-AFC viability counterscreen for inhibitors of alpha-synuclein gene (SNCA) expression | HEK-293-SNCA-luc viability, GF-AFC fluorescence, 24 h | Potency, µM (series often up to 57.1 µM), for the others: top-dose activity change, negative = cytotoxicity, actives largely listed as cytotoxic | 150,000 tested, 0.12% active;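 also: 0% = DMSO-treated cells and -100% = medium-only wells without cells; nearly all actives have a fitted effect of over 30% in size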
#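 Cytotoxicity counterscreen: after 24 h compound treatment of genome-edited SNCA-luciferase HEK-293 cells, live-cell protease substrate GF-AFC read by fluorescence after 30 min; activity scaled between DMSO (0%) and medium-only (-100%), curves Hill-fitted.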
# FLuc SDR no ATP: Firefly luciferase (FLuc-C-HiBiT) SDR gain of signal screen - without ATP; shares compounds with FLuc inh-1; Purified FLuc-C-HiBiT, Nano-Glo HiBiT luminescence, no ATP; Potency, µM (titrated, usually from 32.7 µM), inactives show at the top dose activation (signal gain), actives largely listed as activators; 1,300 tested, 7.8% active; AID 1963318, 2024; also: nearly all actives have a fitted effect of over 55% in size
# FLuc SDR ATP: Firefly luciferase (FLuc-C-HiBiT) SDR gain of signal screen - plus ATP. 1,300 tested, 8.7% active. AID 1963319, 2024. shares compounds with FLuc inh-1. Potency, µM (doses to about 32.7 µM), without a hit: at the top dose activation (gain of signal), most hits filed as activators. purified FLuc-C-HiBiT + ATP, HiBiT complementation luminescence;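 also: signal reports ligand binding via conformational change of the enzyme rather than luciferase catalysis; % of control where 0% means no effect; nearly all actives have a fitted effect of over 55% in size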
# FLuc inh-2: Firefly luciferase (FLuc-C-HiBiT) enzymatic inhibition screen - Functional assay; 1,300 tested, 42% active; purified FLuc-C-HiBiT enzyme, luciferin luminescence; shares compounds with FLuc inh-1; Potency, µM (highest dose often 32.7 µM), for the others: top-dose activity change, negative = inhibition, most hits filed as inhibitors; also: % is scaled to controls: 0 for no effect and ±100 for the full control effect; nearly all actives have a fitted effect of over 70% in size
# Starred values were filed as active, the others as inactive; i = inactive; ? = inconclusive; / = no result given; ! = a repeat was not active; [ ] = remark or other dose. Rows were chosen to be rich in hits. Some 7.2% of all compounds tested hit in one or more screens of this group. Unless noted, calls follow the shape of the dose curve; as a rule, active = well fitted curve in the direction sought with a large enough effect; inconclusive = small, poorly fitted or top-dose-only effect, or another doubt; inactive = no such curve, though single readings can be large; an effect the other way counts as inactive or inconclusive. Potency is read from the fitted curve at half-maximal effect.
SMILES,3T3 cytotox,SNCA expr inh,FLuc inh-1,HEK cytotox,NPR1 antag,SNCA viab count,others
O=C1NC2(CCN(Cc3ccncc3)C2)OCc2ccccc21 (centres undefined),-20.3%[138 µM],15.6%[87.6 µM],i,-19.5%[172 µM],14.8%[70.6 µM],-3.9%[87.6 µM],
O=C(NC[C@H]1C[C@@H]2CCN1C[C@@H]2CN1CCCCC1)c1ccc(C(F)(F)F)cc1,?,6.9%[87.6 µM],i,?,1.7%[70.6 µM],6.3%[87.6 µM],
Cn1nc(C2CCCCC2)cc1[C@H]1CN2CC[C@H]1C[C@@H]2CN,?,-9.8%[87.6 µM],i,100µM*,1.4%[70.6 µM],-9.1%[87.6 µM],
C=CCN(C)C(=O)[C@H]1CN2CCC1C[C@@H]2Cn1cc(CO)nn1 (some centres undefined),-34.4%[174 µM],13.0%[87.6 µM],i,?,-0.7%[70.6 µM],9.2%[87.6 µM],
CN1CCNc2cc(Nc3ccc(F)cc3)ncc2C1,?,108.8%[87.6 µM],3.16µM*,?,-13.8%[70.6 µM],0.7%[87.6 µM],FLuc SDR no ATP=26.3%[65.7 µM];FLuc SDR ATP=19.8%[65.7 µM];FLuc inh-2=20.2µM*
CCn1c(CO)nnc1C1CC(NC(=O)c2cnn(Cc3ccccc3)c2)C1 (centres undefined),-2.5%,?,i,-10.9%,4.6%,2.8%,
CCCN(CCC)CCc1ccc(OC)c(OCCc2ccccc2)c1,/,/,/,/,/,-4.9%,
COc1ccc(C(=O)c2c(C)n(CCN3CCOCC3)c3cc(I)ccc23)cc1,/,-2.1%,/,/,/,-23.6%,
O=C(Nc1ccccc1)Nc1ccc2n(c1=O)C[C@H]1C[C@@H]2CN(C(=O)c2ccccc2)C1,?,77.2%[87.6 µM],14.1µM*,?,-4.8%[70.6 µM],-9.5%[87.6 µM],FLuc SDR no ATP=?;FLuc SDR ATP=16.7%[49.3 µM];FLuc inh-2=?
CCC(CC)c1cc([C@H]2CN3CC[C@H]2C[C@@H]3CNC(=O)CCCC(=O)O)nc(-c2ccncc2)n1,1.4%,7.6%,i,i,2.3%,3.2%,
COc1cc2c(cc1CCc1ccccc1)N([S+](=O)([O-])c1ccc3c(c1)CCO3)CC21CCN(C(C)=O)CC1,25.1µM*,?,i,?,-2.8%,-9.2%,
COc1ccccc1N1CCN(C(=O)[C@H]2CN3CCC2C[C@@H]3Cn2cc(-c3ccccc3)nn2)CC1 (some centres undefined),-29.3%,25.8%,i,44.7µM*,3.0%,-5.6%,
O=C(Nc1ccccc1)[C@H]1CN2CCC1C[C@@H]2Cn1cc(CSc2ccccc2)nn1 (some centres undefined),100µM*,0.3%[87.6 µM],i,100µM*,2.3%[70.6 µM],-21.2%[87.6 µM],
CC(C)(C)c1ccc(NC(=O)OC[C@H]2C[C@@H]3CCN2C[C@@H]3c2cc(C3CCCC3)nc(-c3ccncc3)n2)cc1,20µM*,?,?,20µM*,4.5%,?,
O=C(c1ccccc1)N1C[C@@H]2C[C@H](C1)c1c(-c3cncnc3)ccc(=O)n1C2,3.0%[174 µM],-19.2%[87.6 µM],i,1.5%[172 µM],0.0%[70.6 µM],-0.4%[87.6 µM],
C=CCN(C)C(=O)[C@H]1CN2CCC1C[C@@H]2Cn1cc(-c2ccc(C(C)(C)C)cc2)nn1 (some centres undefined),?,?,?,100µM*,-2.0%[70.6 µM],-8.4%[87.6 µM],
Cc1nc(C)c(C(=O)N2[C@H]3CC[C@@H]2c2cnc(-c4ccc(F)cc4)nc2C3)s1,-20.8%,70.3%,?,?,15.8µM*,8.7%,
CCOC(=O)[C@@H]1[C@H]2c3ccccc3N(C)C(=O)[C@H]2N(C(=O)c2cccs2)[C@@H]1c1ccccc1,?,/,/,79.4µM*,/,/,
Cc1ccnc(N2CC3CCC(C2)N3CC(F)(F)F)c1[N+](=O)[O-],-19.2%,-24.6%,/,?,/,-0.2%,
CCC1CC2CN3CCc4c([nH]c5ccccc45)C(C(=O)OC)(C2)C13 (centres undefined),/,/,/,/,/,-7.5%,
CCCNC(=O)OC[C@H]1C[C@@H]2CCN1C[C@@H]2c1cc(C(CC)CC)nc(-c2ccncc2)n1,39.8µM*,-10.8%,i,?,?,?,
CN1CCNc2cc(Nc3ccc(F)c(Cl)c3)ncc2C1,50.1µM*,47.3%[87.6 µM],0.794µM*,?,?,-3.1%[87.6 µM],FLuc SDR no ATP=19.8%[49.3 µM];FLuc SDR ATP=15.9%[49.3 µM];FLuc inh-2=12.8µM*
COc1cc2c(cc1CCc1ccccc1)N(C(=O)Cc1ccc3c(c1)OCO3)CC21CCN(C(C)=O)CC1,?,-9.5%,i,-24.2%,-16.8%,-0.4%,
O=C(CCc1ccccc1)N1[C@H]2CC[C@@H]1c1cnc(-c3ccc(F)cc3)nc1C2,?,8.4%,i,?,?,0.6%,
CCC(CC)c1cc([C@H]2CN3CC[C@H]2C[C@@H]3COC(=O)Nc2ccc(C(C)(C)C)cc2)nc(-c2ccncc2)n1,5.01µM*,?,?,7.08µM*,-23.7%,?,
